Assay outcomes deposited in PubChem BioAssay by The Scripps Research Institute Molecular Screening Center.
Compounds with a hit are over-represented: about 4.8% of the library has one in this group of screens.
ssDAF-12 act: activates DAF-12 receptor from parasite S. stercoralis. HEK293 ssDAF-12/GRIP1 lit1-tk-luc reporter, luminescence; % of 3 µM dafachronic acid response. 1% of 370,000 active. activation, % at 6.8 µM. AID 652126;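 active = activation above the mean over all tested compounds plus 3 SD, cut at about 0.9% in these data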;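 note: 0% = DMSO-only wells and 100% = 3 µM delta7-dafachronic acid wells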
hcDAF-12 act: activates DAF-12 receptor from parasite H. contortus. activation, % at 6.8 µM. HEK293 hcDAF-12 lit1-tk-luc reporter, luminescence; 0% DMSO, 100% Δ7-dafachronic acid. 1.4% of 370,000 active;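 active = activation above the mean of all tested compounds plus 3 SD, cut at about 5.5% in these data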;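 note: 100% = response to 3 µM Δ7-dafachronic acid high control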
SMARCA2 activ: SMARCA2 function activation, primary screen. MG213 cells, MMTV-luciferase reporter, dexamethasone, overnight. activation, % at 9.1 µM. 1% of 370,000 active; in the data active = activation above about 7.8%;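 note: 0% = vehicle wells and 100% = reference activator wells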
DAX1 inh-1: NR0B1 (DAX1) inhibition. inhibition, % at 6.75 µM. 0.99% of 340,000 active. AID 504766. P51843. HEK293 Gal4-DAX1 luciferase reporter, luminescence;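 active = inhibition above the mean over all tested compounds plus 3 SD, cut at about 4.2% in these data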;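 note: 0% = DAX1-transfected cells with DMSO and 100% = empty-vector control cells with DMSO; inhibition shows as a rise in luminescence from relieved DAX1 repression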
hgDAF12 agonist: hgDAF-12 agonism, primary luciferase screen. 1.8% of 370,000 active. AID 687014. activation, % at 6.8 µM. HEK293 GAL4-hgDAF12 UAS-luciferase reporter, agonist luminescence; normalized to butyrate control;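 active = activation above a cutoff set at the mean of all screened compounds plus 3 SD, cut at about 10% in these data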;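 note: 0% = DMSO wells and 100% = sodium butyrate wells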
DAX1 inh-2: DAX1 (NR0B1) inhibition, primary screen. HEK293T StAR-luciferase reporter, SF-1/DAX-1 repression relief. inhibition, % at 6.8 µM. 1.1% of 370,000 active;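 active = inhibition above the mean over all tested compounds plus 3 SD, cut at about 3.6% in these data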;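 note: 0% = DAX-1 cells with DMSO and 100% = cells lacking DAX-1 with DMSO; higher inhibition means more luminescence from relief of DAX-1 repression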
DAX1 inh confirm: confirmation of human DAX1 (NR0B1) inhibitors; 87% of 2,400 active; shares compounds with DAX1 inh-2; AID 652134; HEK293T StAR-promoter luciferase reporter, SF-1/DAX-1 repression; inhibition, % at 6.8 µM;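 active = inhibition above the average of every tested compound plus 3 SD, cut at about 3.8% in these data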;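 note: 0% = DAX-1 cells with DMSO and 100% = no DAX-1 control cells with DMSO; active compounds raise luminescence by relieving repression of the StAR reporter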
Target sequence (P51843 whole entry, looked up): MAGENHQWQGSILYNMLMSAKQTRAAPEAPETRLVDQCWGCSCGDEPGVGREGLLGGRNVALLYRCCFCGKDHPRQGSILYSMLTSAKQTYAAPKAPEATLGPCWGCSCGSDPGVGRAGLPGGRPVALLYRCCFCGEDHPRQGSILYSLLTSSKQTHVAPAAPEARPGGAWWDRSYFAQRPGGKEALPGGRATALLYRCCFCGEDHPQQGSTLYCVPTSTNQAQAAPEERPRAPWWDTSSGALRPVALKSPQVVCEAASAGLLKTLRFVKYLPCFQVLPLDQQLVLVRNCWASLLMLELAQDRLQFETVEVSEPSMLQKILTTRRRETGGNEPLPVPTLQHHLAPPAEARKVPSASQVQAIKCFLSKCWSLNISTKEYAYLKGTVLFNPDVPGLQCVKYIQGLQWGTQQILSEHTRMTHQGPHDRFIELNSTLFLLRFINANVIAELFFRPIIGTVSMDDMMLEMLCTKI
SF1 mutant ctr: nonselective inhibitor or artifact in SF-1 mutant DAX1 counter-screen. inhibition, % at 6.8 µM. shares compounds with DAX1 inh-2. 78% of 2,400 active. HEK293 StAR-luciferase, SF-1 AF2 mutant, luminescence;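 active = inhibition above the mean of all tested compounds plus 3 SD, cut at about 3% in these data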;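 note: 0% = DAX-1 transfected cells with DMSO and 100% = cells without DAX-1 with DMSO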
* hit, by the source's call; . = no result given.

SMILES	ssDAF-12 act	hcDAF-12 act	SMARCA2 activ	DAX1 inh-1	hgDAF12 agonist	DAX1 inh-2	DAX1 inh confirm	SF1 mutant ctr
CC(=O)Nc1cccc(C)c1	-1.2	2.3	-5.0	0.7	-2.5	0.9	.	.
O=C(Nc1ccccc1)c1ccc(-c2ccccc2C(F)(F)F)o1	-0.9	-0.8	3.8	-0.3	7.3	0.5	.	.
CCCCNCCS(=O)(=O)NCc1ccc(OC)cc1	-1.8	0.0	6.1	0.1	0.5	1.4	.	.
Cc1cccc2c1-c1sc(C(=O)N3CCCCC3)cc1CO2	0.1	2.7	0.6	3.4	7.2	5.3*	9.6*	5.7*
c1ccc(-n2ncc3c(NC4CCCCCC4)ncnc32)cc1	-0.6	-0.1	6.7	5.9*	10.8*	5.7*	10.2*	5.7*
CCC(C)n1c(SCC(=O)NC(=O)Nc2ccc3c(c2)OCCO3)nc2ccccc2c1=O (configuration not stated)	-1.0	-0.9	-1.9	0.2	-0.7	0.4	.	.
CCCCNc1ccc2c(c1)C1CC2CCN1C(=O)OCc1ccccc1 (configuration not stated)	-0.2	4.3	0.9	2.0	2.9	7.0*	8.3*	1.9
Cc1nc2ccc(NC(=O)c3ccc(Br)o3)cc2s1	-1.5	1.0	7.3	2.3	4.7	6.2*	13.8*	7.6*
COc1cc2ccccc2cc1C(=O)Nc1cc(C)ccn1	0.5	6.4*	5.2	0.3	12.0*	5.3*	4.2*	2.2
CCOC(=O)c1ccc(NC(=O)N2CCc3ccccc32)cc1	0.7	5.5	5.9	1.7	18.5*	4.8*	10.8*	7.9*
COC(=O)C1=C(C)NC2=C(C(=O)CCC2)C1c1coc2ccccc2c1=O (configuration not stated)	0.1	2.4	0.3	-1.1	1.1	-0.6	.	.
CCC1CCCCN1C(=O)CCS(=O)(=O)c1ccccc1 (configuration not stated)	0.4	2.0	5.1	0.7	1.4	4.8*	4.2*	1.4
O=c1oc2cc(O)ccc2cc1-c1nc2ccccc2o1	0.1	2.5	7.1	.	8.8	5.4*	6.4*	3.3*
COc1c(OC(C)=O)ccc(/C=C/c2ccc3ccccc3n2)c1[N+](=O)[O-]	0.2	3.6	-0.7	2.5	8.9	5.1*	11.8*	6.2*
CN(C)N1C(N)=C(C#N)C(c2ccc(F)cc2)C2=C1CCCC2=O (configuration not stated)	-0.8	-0.7	-2.4	1.1	0.3	-0.1	.	.
Cc1nn(-c2ccccc2)c(Cl)c1/C=N/NC(=O)c1ccn[nH]1	0.3	5.8*	7.2	-0.3	13.2*	14.4*	8.8*	5.8*
CCOC(=O)c1c(-c2ccccc2)csc1NC(=O)COc1ccc2c(C)cc(=O)oc2c1	-1.1	1.1	-2.1	-0.1	1.9	0.1	.	.
CC(=Nc1ccccc1)C1=C(O)C(Cc2cccc(F)c2)NC1=O (configuration not stated)	0.4	1.9	-1.2	1.4	-1.0	6.0*	24.7*	-5.0
COc1ccc(CCNC(=O)c2ccccc2Cl)cc1OC	-1.4	-1.9	1.2	-0.7	0.5	-0.3	.	.
O=C1CCn2nc(-c3ccc(Cl)cc3)cc2N1	1.0*	4.5	0.8	2.7	7.6	5.3*	6.3*	4.3*
O=C(NNC(=O)c1ccccc1O)c1cc2ccccc2o1	1.1*	4.9	1.9	2.1	5.4	5.6*	3.8*	4.0*
CC(=O)Nc1ccc(Oc2cnc3ccccc3n2)cc1	-1.3	-1.0	0.3	-0.6	3.7	-0.7	.	.
COc1ccc(C2=NN(C(C#N)c3ccc(OC)c(OC)c3)C(c3ccccc3)C2)cc1 (configuration not stated)	0.1	2.3	5.5	4.1	9.7	2.5	.	.
CCOc1c(Cl)cc(C(=O)Nc2cccc(C(=O)O)c2)cc1Cl	-0.5	3.7	3.9	-3.2	6.0	7.6*	6.5*	4.6*
O=C(C1CCN(S(=O)(=O)c2cccc3cccnc23)CC1)N1CCN(Cc2ccccc2)CC1	-0.8	-0.6	-1.3	-1.9	-1.1	-0.6	.	.
SMILES	ssDAF-12 act	hcDAF-12 act	SMARCA2 activ	DAX1 inh-1	hgDAF12 agonist	DAX1 inh-2	DAX1 inh confirm	SF1 mutant ctr
COc1ccc(NC(=O)C(=O)NCC2CCCN2S(=O)(=O)c2ccc(C)cc2)cc1 (configuration not stated)	-0.6	-1.0	0.6	0.5	-6.2	6.4*	12.8*	-8.4
COc1ccc(-c2ccnc3c(Br)c(C)nn23)cc1	-0.6	-1.0	-1.4	0.9	2.4	4.8*	1.2	1.9
COc1ccc(NC(=O)NC2CCCCCCC2)cc1	0.9*	5.8*	4.1	2.3	12.9*	11.5*	10.2*	5.8*
O=C(NCC1(N2CCCCC2)CCCCC1)c1ccc(NS(=O)(=O)c2ccccc2)cc1	-0.1	1.3	-0.2	2.7	3.7	8.9*	9.0*	5.6*
COc1cccc(NC(=O)c2oc3ccccc3c2NC(=O)c2ccc3c(c2)OCO3)c1	-0.6	1.1	1.7	-0.7	-1.3	-0.5	.	.
Cc1ccc(-c2nc3cc(C)c(Br)c(C)n3c2Cc2cccc(F)c2)cc1	1.9*	6.2*	3.1	.	13.2*	5.7*	6.2*	5.3*
CC(C)OC(=O)c1ccc2ccc(-c3ccccc3)nc2c1	0.6	2.2	6.2	.	9.2	8.4*	14.6*	7.3*
COc1ccccc1C(=O)Nc1c2c(nn1-c1ccc(Cl)cc1)CS(=O)(=O)C2	-1.3	0.7	2.6	0.0	2.9	0.9	.	.
C=C1CCCC2OC(CC3=CC4/C(C)=C/CC(C)CC(/C=C(\C)C(O)C5CC(O)C(O)C(CCC(O)/C=C/C(C)=C/CCC6=NCCC(C3)C64C)O5)OC(=O)CC3OC(C(O)C1)C(O)C3O)CC(O)C2O (configuration not stated)	0.2	5.8*	1.2	.	-0.5	7.9*	11.4*	-2.6
COc1cc(Cl)ccc1OCc1cc(C(=O)N2CCCCC2c2cccnc2)no1 (configuration not stated)	-0.8	-1.2	-1.1	0.3	-0.5	-0.3	.	.
NC(=O)c1ccccc1NC(=O)/C=C/C(=O)O	-0.6	0.2	-0.8	2.4	8.8	0.0	.	.
CC(=O)Nc1nc(-c2ccc(-c3ccccc3)cc2)cs1	-0.6	1.3	-0.6	2.0	3.9	4.5*	5.9*	4.5*
Nc1ccc(-c2nc3cc(N)ccc3s2)cc1	1.0*	6.5*	4.0	0.1	20.9*	4.8*	11.0*	4.2*
O=C(C[C@H]1C[C@H](C(=O)N2CCOCC2)[C@@]2(CCC3CCCC3)c3[nH]c4cc(-c5ccco5)ccc4c3CCN2C1=O)NCCc1ccccn1	-1.3	-1.8	1.8	-1.1	-3.0	4.6*	-1.2	-1.1
Nc1ccc(/C=C/C(=O)c2ccco2)cc1	-0.8	0.9	-0.2	0.6	2.9	0.2	.	.
Cc1ccc(C(=O)Nc2ccc(S(=O)(=O)N3CCc4ccccc43)cc2)o1	-2.0	-1.6	-4.4	-0.9	-0.4	-0.9	.	.
